Screens from PubChem.
Calb FLC – C. albicans growth modulation with fluconazole; C. albicans CaCi-2 (fluconazole-resistant clinical isolate) + fluconazole, Alamar Blue growth, 48 h; growth inhibition, % (test concentration not listed); hit rate 0.57% among 300,000; AID 1979;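 active means growth inhibition above about 58% in most replicates, limit read from the data, passing the limit was not always enough; inconclusive means exactly half the replicates above a set limit; inactive means most replicates below a set limit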;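 further: all wells also contain fluconazole at 8 µg/ml as a sub-toxic cotreatment; 0% = median of DMSO wells and 100% = median of geldanamycin control wells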
Shn3 3UTR inh – Schnurri-3 reporter inhibition in Clone20 osteoblasts. Clone20 osteoblast Shn3 3'UTR firefly luciferase, 24 h. hit rate 0.52% among 360,000. AID 588674. inhibition, % at 12.5 µM;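 active means mean inhibition of at least 75% with every replicate also reaching 75%; inconclusive means mean inhibition at least 75% but some replicate below; inactive means mean inhibition below 75%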;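 further: 0% = median of neutral control wells and 100% = pilot-screen positive control compound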
PfHsp90 yeast 2 – inhibits growth of yeast expressing Plasmodium falciparum Hsp90 | S. cerevisiae expressing PfHsp90, BacTiter-Glo ATP, 48 h; yeast lacking PDR1 and PDR3 efflux regulators | inhibition, % at 9.4 µM | hit rate 0.32% among 310,000 | AID 504621;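 active means every replicate shows inhibition above about 80%, whatever the replicate mean, limit read from the data; inconclusive means mean inhibition reaches the set limit but some replicate falls short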;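 further: 0% = DMSO neutral controls and 100% = 20 µM radicicol positive controls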
Beta cell apopt – beta cell apoptosis inhibition; INS-1E cytokine-induced death, ATP luminescence, 48 h; percent of positive-control rescue, neutral wells zero; protection from apoptosis, % (no concentration beside the values); hit rate 0.8% among 300,000; AID 435005;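 active means Every replicate reaches about 75%, or at least half do and their mean reaches it too, limit read from the data; inconclusive means At least half of replicates reach the limit but their mean does not; inactive means Under half of replicates reach the limit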;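 further: 0% = cytokine-treated negative control wells and 100% = positive control rescue; higher means more ATP so stronger rescue from cytokine killing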
CSC inhib – cancer stem cell inhibition | hit rate 1.1% among 300,000 | inhibition, % at 7.5 µM | AID 2717 | cancer stem cell-like cells viability, luminescence; in the data active means inhibition above about 75%; inconclusive means no clear call, values can overlap the other calls; tested in HMLE shEcad cells
* marks the source's active call; other numbers are inactive results; u = inconclusive; x = no result given; ! = not active in a repeat. Shown are actives, neighbours in structure and some others; about 2.2% of the full set was active somewhere.

SMILES	Calb FLC	Shn3 3UTR inh	PfHsp90 yeast 2	Beta cell apopt	CSC inhib
CCCC(=O)NC(c1ccccc1OC)c1ccc2cccnc2c1O (stereo not given)	101*	88*	-39	95*	119*
Cc1ccc2nc(N(CCCN(C)C)C(=O)c3ccc(S(=O)(=O)N4CCc5ccccc5C4)cc3)sc2c1	-1	25	5	114*	6
O=C(O)/C=C\C(=O)Nc1ccc(N2CCN(c3ccc(Cl)c(Cl)c3)CC2)cc1	-66	7	16	6	85*
CCCN(CC(=O)Nc1ccccc1C)C(=O)c1ccc(N2CCCC(C)C2)c([N+](=O)[O-])c1 (stereo not given)	x	8	-8	x	x
Cc1ccc(-c2cc3cccc[n+]3cc2-c2ccc(C)cc2)cc1	-2	82	1	110*	4
CCOC(=O)C1=C(COC(=O)/C=C/c2cc(OC)c(OC)c(OC)c2)NC(=O)NC1C (stereo not given)	6	17	-10	-1	-8
Cc1c(O)cccc1C(=O)N[C@@H](CSc1ccccc1)[C@H](O)CN1C[C@H]2CCCC[C@H]2C[C@H]1C(=O)NC(C)(C)C	18	16	-24	14	78*!
c1ccc(CCN(Cc2ccccc2)C2CCN(C3CCCC3)CC2)cc1	8	12	-1	0	43
O=C(Nc1ccc(OC(F)(F)F)cc1)Nc1cccc([N+](=O)[O-])c1	-14	52	17	102*	x
COCCNc1nc2c(c(=O)n(C)c(=O)n2C)n1Cc1cccc(C(F)(F)F)c1	-2	90*	-3	87*	x
CSc1nc(-c2ccc(C)cc2)nc(C(Cl)Cl)n1	-4	7	x	6	72
CCc1cc(=O)n2c([nH]c3ccccc32)c1C#N	-1	-17	-8	14	20
O=C(Nc1ccn(Cc2ccccc2F)n1)c1ccc(COc2ccccc2Cl)cc1	4	50	19	6	139*
CCc1ccc(-c2cc(C(=O)N3N=C(C(F)F)CC3(O)C(F)F)c3ccccc3n2)cc1 (stereo not given)	25	-4	111*	14	89*
Cc1ccc(C(=O)C(c2ccccc2)N2Cc3ccccc3C2=N)cc1 (stereo not given)	0	75	-21	17	111*
Cc1ccc(C(CNS(=O)(=O)c2ccc(Cl)cc2)N2CCN(C)CC2)cc1 (stereo not given)	0	-1	0	8	x
CC1=CC(=C(C#N)c2nc3ccccc3s2)C=C(C)N1c1ccc(F)cc1	1	-24	-8	6	37
CCO[C@@H]1OC(C(=O)O)=C[C@H](c2coc3ccccc3c2=O)[C@H]1CCCO	0	-23	-9	-9	-8
COc1ccc(-c2ccc(OC)c([C@H]3[C@@H]4C=CCC[C@@]4(C)C(=O)N3Cc3ccccc3)c2)cc1OC	17	2	-20	5	28
Cc1ccc(CSc2ccc(-c3ccc4c(c3)OCO4)nn2)cc1	8	-22	3	-8	79*
CCN(C[C@H]1N[C@@](Cc2ccccc2)(C(=O)OC)[C@H]2C(=O)N(C)C(=O)[C@@H]12)S(=O)(=O)c1ccc(OC)cc1	x	4	27	-10	-8
Cc1ccc(C2CC2C(=O)NNC(=S)Nc2cccc(C)c2)cc1 (stereo not given)	u	-10	x	3	34
CC(C)n1cnc2c(NCc3ccccc3)cc(Cc3ccc(F)cc3)cc21	x	-11	-36	11	129*
CCC1CCCCN1CCCCOc1cccc(Cl)c1 (stereo not given)	-5	-4	-9	3	0
CCc1ccc(C(=O)NNc2ccc(F)cc2)cc1	80*	7	4	4	74
SMILES	Calb FLC	Shn3 3UTR inh	PfHsp90 yeast 2	Beta cell apopt	CSC inhib
CS(=O)(=O)c1ncc(Cl)c(C(=O)Nc2ccc(OC(F)F)cc2)n1	1	93*	4	u	135*
CN(CC1CCOCC1)C(=O)CC1C(=O)NCCN1Cc1ccc(F)c(F)c1 (stereo not given)	2	-1	7	2	-9
Cc1[nH]n(-c2ccccc2)c(=O)c1/C=N/NC(=O)c1cccc(F)c1	-39	79	-35	92*	49
Cc1cccc(OCc2n(CC(=O)OC3CC(C)CCC3C(C)C)c3ccccc3[n+]2C)c1 (stereo not given)	102*	7	-29	106*	103*
CCCCC(=O)NC(=S)Nc1cccc(NC(=O)c2ccco2)c1	89*	-4	-7	-3	-3
O=C(O)c1cc(NC(=O)c2ccc([N+](=O)[O-])cc2)cc(NC(=O)c2ccc([N+](=O)[O-])cc2)c1	4	1	-19	-5	-16
O=C1NCC(Nc2ccc(Br)cc2)C(=O)N1 (stereo not given)	x	26	34	x	x
O=C(Oc1c(Cl)cc(Cl)c2cccnc12)c1cccs1	108*	18	99*	75*	121*
CCN(CC(=O)Nc1c(F)cccc1F)C(=O)COc1cccc2c1OC(C)(C)C2	6	-3	x	1	-5
Oc1ccc(Cl)c2cccnc12	x	30	108*	x	x
CCOC(=O)c1c(NC(=O)c2nn(CC)cc2Br)sc2c1CCCCC2	2	32	-11	7	85*
CCCCC1S/C(=N/N=C/c2ccco2)NC1=O (stereo not given)	100*	-19	-6	-7	-9
COc1ccc(C(=O)N/N=C/c2sc3ccccc3c2O)cc1	27	54	100*	96*	u
CCCc1nc2ccccc2c(=O)n1/N=C/c1ccccc1O	x	37	-15	97*	17
CC(=O)Nc1ccc(S(=O)(=O)N2CCN(CC(=O)N3CCOCC3)CC2)cc1	1	-11	7	0	2
CC(C)(C)c1ccc(OCCCCCCN2CCNCC2)cc1	-18	26	16	11	64
Cc1nc(-n2[nH]c3c(c2=O)CCCC3)[nH]c(=O)c1Cc1ccccc1	89*	83	71	-6	13
Cc1ccccc1N1CCN(CC(=O)Nc2ccccc2C(=O)NC2CC2)CC1	x	11	-7	-7	-10
CCCC(=O)Nc1sc(-c2ccccc2)c(-c2ccccc2)c1C(=O)O	14	8	-6	-11	8
Cn1nnnc1Sc1ncnc2scc(-c3ccccc3Cl)c12	x	-12	x	-19	41
O=C1N/C(=N\N=C\c2ccccn2)SC1Cc1cccc(SC(F)F)c1 (stereo not given)	u	53	19	63	111*
O=S(=O)(CS(=O)(=O)c1ccccc1)c1ccccc1	x	-23	-26	x	x
COc1ccc(S(=O)(=O)N(C)C)cc1NC(=O)c1ccc(OCC(=O)N2CCOCC2)c(OC)c1	2	6	x	6	-19
Cc1ccccc1-n1nnnc1SCC(=O)NNC(=O)c1ccc(NC(=O)CC#N)cc1	x	14	-6	-3	x
O=C(NCc1cccnc1)c1ccc(-c2cccc(Cl)c2Cl)o1	61*	-20	13	0	0
O=C(Nc1ccc2c(c1)OCO2)c1cc(-c2cccc(O)c2)on1	-7	-90	-1	7	100*
CCCCC(=O)Nc1ccc(Cl)cc1F	x	2	x	x	x
CSCCC1NC2(C(=O)Nc3c(C)cc(Cl)cc32)[C@@H]2C(=O)N(C3CCCC3)C(=O)[C@H]12 (stereo not given in full)	84*	10	-13	x	1
O=C1[C@@H]2C(c3cccnc3)=NO[C@@H]2C(=O)N1c1ccc(Br)cc1	4	-19	94*	-7	5
C/C(=N/NC(=O)c1ccccc1O)c1ccc(N2C(=O)C3CCCCC3C2=O)cc1 (stereo not given)	111*	-55	-13	-2	-14
